From PubChem
SARS PLP yeast = SARS-CoV PLP inhibition in yeast | S. cerevisiae expressing SARS-CoV PLpro, growth rescue | Potency, µM (highest dose often 32.9 µM), actives largely listed as activators | hit rate 0.19% among 330,000 | AID 485353; also: nearly all actives have a fitted effect of over 55% in size
NS1 inh = inhibitors of influenza NS1 protein function; Potency, µM (highest dose often 46.1 µM); hit rate 0.4% among 270,000; AID 2326; also: actives are rising curves; nearly all actives have a fitted effect of over 50% in size
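Read-out: OD600 growth recovery of NS1-expressing budding yeast. Cells grown overnight at 30C in -URA glucose medium, washed, resuspended and diluted 1:100 in 2% galactose assay medium, pH 6.0. Same strain lacking NS1 served as positive control.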
Shiga inhibitor = inhibitors of Shiga toxin in Vero cells | Vero cells, Shiga toxin protein synthesis inhibition reporter | AID 2315 | hit rate 9.2% among 290,000 | inhibition, % at 38.7 µM; in the data active = inhibition mostly above about 28%, no sharp cut-off; inactive = mostly below about 43%
CHX counter = affects cycloheximide protein synthesis inhibition readout, counter-screen. hit rate 12% among 300,000. cell reporter, cycloheximide protein synthesis inhibition counterscreen. max response, %; in the data active = max response mostly above about 13%, no sharp cut-off; inactive = mostly below about 14%; also: read at 38.3 µM for the half of the compounds with a filed dose
A number is an active result; i = inactive; ? = inconclusive; nt = no result shown; + = active, no number; ! = a repeat was not active. A selection: hits, their analogues and other compounds. The true share with any hit is near 12%. Unless noted, calls follow the shape of the full dose curve.

SMILES | SARS PLP yeast | NS1 inh | Shiga inhibitor | CHX counter
Cc1ccnc(NC(=O)c2ccccc2[N+](=O)[O-])c1 | i | i | i | 18.9
Clc1ccc(-c2noc3c2-c2nc(Cc4cccc5ccccc45)sc2CC3)cc1 | i | nt | nt | nt
CCC(C)(C)c1ccc2c(c1)C(=O)c1ccccc1C2=O | i | i | 37 | 62
CC1=NN(c2ccccc2)C(=O)C1N=Nc1ccccc1 (stereo not drawn) | i | i | 109 | 21
c1coc(-c2nnc(NC3=NCCC3)o2)c1 | i | i | 66 | 29
CCCCOC(=O)c1ccc(NC(=O)c2ccoc2C)cc1 | i | i | 70 | 29
CC1(C)Cc2nc3sc(C(=O)NCCCO)c(N)c3cc2CO1 | i | i | 91 | 29
COc1cc(/C=N/NC(=O)c2cccnc2)ccc1OC(=O)c1ccco1 | i | i | i | i
O=C(C[n+]1ccccc1)N/N=C/c1ccc(Cl)c(Cl)c1 | i | i | i | i
Cc1cc(O)ccc1N=Cc1c(C(F)(F)F)[nH][nH]c1=O | i | i | i | i
COc1cccc(/C=N/NC(=O)CC(C)O)c1OC/C=C/c1ccccc1 (stereo not drawn) | i | i | i | i
CN(CC(=O)Nc1cccc(S(=O)(=O)NC2=NCCC2)c1)Cc1ccccc1Cl | i | nt | nt | nt
CC(C)C[C@H](NC(=O)c1nc[nH]c1C(=O)NCC(=O)OCc1ccccc1)C(=O)OC(C)(C)C | i | ? | i | i
O=C(Nc1c[nH]c2c(Cl)cccc2c1=O)N1CCN(c2ccccn2)CC1 | i | i | i | 15.6
COC(=O)Cc1ccc(NC(=S)Nc2ccccn2)cc1 | i | i | 74 | 31
Cc1ccc(NC(=O)c2ccc(NCCN)c([N+](=O)[O-])c2)cc1 | i | i | 33.4 | 20.0
CC(C)c1ccc(NC(=O)C2CCC(CNC(=O)[C@@H]3Cc4ccccc4CN3)CC2)cc1 (stereo partly drawn) | i | i | i | 15
COc1ccccc1CCNC(=O)C(=O)c1cn(CC(=O)N2CCCC2)c2ccccc12 | i | i | 64 | 33
Cc1cnc(C(=O)Nc2ccc(S(=O)(=O)N(C(C)C)C(C)C)cc2)cn1 | i | i | nt | i
COc1ccc(C(=O)NNC(=O)Nc2ccc(C)cc2)cc1 | i | i | i | i
CSc1nsc(/C=C/Nc2ccc(C)c(C)c2)c1C#N | i | nt | 45.1 | i
Cc1cccc(CSc2nnc(-c3ccco3)o2)c1 | i | i | 89 | 32
O=C(CSc1ccc(-c2ccc(F)cc2)nn1)NCC1CCCO1 (stereo not drawn) | i | nt | i | i
O=C(c1ccc(=O)[nH]n1)N1CCc2ccccc2C1 | i | i | i | i
CCc1ccc2c(c1)C(O)(CC(=O)c1cccs1)C(=O)N2 (stereo not drawn) | i | i | i | i
SMILES | SARS PLP yeast | NS1 inh | Shiga inhibitor | CHX counter
Cc1ccc(-c2noc(CCC(=O)NC3CC3)n2)cc1 | i | i | i | 19.8
C=CCc1cc(OC)ccc1OCCCCn1cncn1 | ? | i | i | i
Fc1cccc(CSc2nc3ncc(Cl)cc3[nH]2)c1 | i | i | i | 19.9
O=C(O)c1cccc(NC(=S)N/N=C/c2ccccc2OCc2ccc(Br)cc2)c1 | i | i | i | 16
O=C(OCc1cc(-c2ccccc2)no1)c1ccc2ccccc2n1 | i | i | i | i
Cc1ccc(/C=C/C(=O)Nc2nccs2)o1 | i | i | 108 | 55
CC1(C)CSC(=NCc2ccccc2)N1 | i | i | i | i
O=C(Nc1nnc(C(F)(F)F)s1)C1COc2ccccc2O1 (stereo not drawn) | i | i | 44 | 34
COc1ccc(NC(=O)CN(C)S(=O)(=O)c2cnc[nH]2)cc1Cl | i | i | i | i
COC(C[C@H](O)[C@@H](C)[C@H](O)COCc1ccccc1)OC | i | i | i | i
Oc1ccccc1CNc1ccc(OC(F)(F)F)cc1 | i | i | 55.3 | 34.7
COc1cccc(NC(=O)c2ccc(NC(C)=O)cc2)c1 | i | i | i | 33
CCOc1ccc(NC(=O)CN(C)S(=O)(=O)c2ccc(-c3ccc(=O)[nH]n3)s2)cc1 | i | i | i | i
Cn1nc2c3ccccc3n(Cc3ccccc3)c2nc1=S | i | i | 121 | 41
O=C(NCc1ccc(Cl)s1)c1cc(COc2c(F)cccc2F)on1 | i | i | i | i
COCc1cc(C)nc(SCC(=O)Nc2ccc3c(c2)OCCO3)c1C#N | i | i | i | 11.0
COc1ccc(-c2nc(C#N)c(NCCc3ccccc3)o2)cc1OC | i | i | i | 21.6
COc1cc(CCC(C)=O)ccc1OC(=O)c1c(F)cccc1Cl | i | i | 88 | 39
COc1ccccc1N(CC(O)Cn1ccnc1C)S(=O)(=O)c1ccccc1 (stereo not drawn) | i | nt | i | i
O=C(N/C(=C\c1cccc([N+](=O)[O-])c1)C(=O)N(CCO)CCO)c1ccco1 | i | i | i | i
O=C(CSc1ccccn1)c1ccc2c(c1)OCO2 | i | i | 39 | 37
O=C(CSc1ncccn1)Nc1ccc2c(c1)CCC2 | i | i | 129 | 36
Cc1ccc(C(=O)Cn2ncsc2=N)cc1 | i | i | 126.7 | 52.1
O=C1CSC(c2ccccc2Br)N1c1ccc(Cl)cn1 (stereo not drawn) | i | nt | i | i
CCOC(=O)C1CCN(C(=O)COC(=O)CNC(=O)c2ccc(OC)cc2)CC1 | i | nt | i | i
SMILES | SARS PLP yeast | NS1 inh | Shiga inhibitor | CHX counter
CCOc1cccc(NC(=O)c2cccc(F)c2)c1 | i | i | 102 | 20
O=C(N/N=C/c1ccc2c(c1)OCO2)c1cc2ccccc2o1 | i | i | i | 12.3
COC(=O)c1onc(-c2c(Cl)cccc2Cl)c1C(=O)OC | i | i | i | i
COc1ccc(NC(=O)CC(C)C)c([N+](=O)[O-])c1 | i | i | i | i
CCOC(=O)c1ccc(NC(=O)c2cnccn2)cc1 | i | i | i | 20
COC(=O)c1cc(NC(=O)c2ccc(-c3ccccc3)cc2)ccc1Cl | i | i | i | i
COc1ccc(NC(=O)NCCCN2CCCC2=O)c(OC)c1 | i | i | i | i
CC(=O)N/N=C\c1ccccc1OC/C=C/c1ccccc1 | i | i | i | 22
O=C(NCc1ccc2c(c1)OCO2)C1CCC(=O)N1C1CCCCC1 (stereo not drawn) | i | i | i | i
Cc1cc(=O)[nH]c(SCC(=O)NC2CCCCCC2)n1 | i | nt | nt | nt
COc1ccc(/C=N/NC(=O)c2ccc(N)cc2)cc1Cn1cc([N+](=O)[O-])cn1 | i | nt | i | i
CCC(Sc1nc2ccccc2c(=O)[nH]1)C(=O)Nc1ccc(C(C)=O)cc1 (stereo not drawn) | i | i | 59 | 32
CCCc1c(C(=O)OCC)[nH]c2c1C(=O)CCC2 | i | i | i | i
Cc1nc(-c2ccccc2)sc1-c1ccnn1C | i | nt | 81 | 35
Cc1cccc(C)c1NC(=S)NCc1ccncc1 | i | i | i | i
CCN(CC)c1ccc2cc(S(=O)(=O)c3ccc(Cl)cc3)c(=O)oc2c1 | i | i | i | i
CN(C)c1ccc(C(=S)N2CCCCC2)cc1 | i | i | 37.0 | 22.6
Cc1ccc(S(=O)(=O)NCC(=O)OCc2cc(=O)oc3cc(C)ccc23)cc1 | i | nt | nt | nt
O=C(N/N=C/c1ccsc1)c1cc(-c2cccs2)nc2ccccc12 | i | i | i | i
c1ccc2c(c1)[nH]c1nc(SCCN3CCOCC3)nnc12 | i | i | i | 13
O=C1/C(=C/c2cccnc2)N=C2CCCCCN12 | i | ? | i | i
O=C(CN1c2cccc3cccc(c23)S1(=O)=O)Nc1c(F)c(F)c(F)c(F)c1F | i | nt | nt | nt
